Records with an inconclusive call do not appear. A number with no mark means an inactive call. Active and inactive are the calls of the source. Calls come from the whole dose curve; as a rule, active = well fitted cell-killing curve with a large enough effect in the repeat runs; inconclusive = weak or mixed curves, or effect the other way; inactive = flat fitted curve, though single readings scatter.

The values below come from PubChem BioAssay (Tox21).
% is set by controls: 0 for no effect and ±100 for the full control effect; potency is the fitted concentration of half-maximal effect.

A short description of the test: cAMP Responsive Elements (CRE) small molecule agonists, cell-based qHTS assay: qHTS cell viability counter screen (AID 2060914). Note: nearly all actives have a fitted effect of over 50% in size. Conditions: CRE-bla HEK293T viability, CellTiter-Glo luminescence, 5 h; series mostly up to 92.4 µM; activity change, negative = cytotoxicity: at the top concentration. A digest of the protocol: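 CRE-bla HEK293T cells in 10% dialyzed FBS medium were exposed to compounds for 3 h at 37C after 18 h plating. CellTiter-Glo was then added in the same wells, and luminescence was read after 30 min at room temperature.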
On to `c1csc(SSc2cccs2)c1`, for which the “activity change, negative = cytotoxicity” value was 8.7%.
Same read-out and setting: the value for `O=C(COCCOCCOCC(=O)Nc1c(I)cc(I)c(C(=O)O)c1I)Nc1c(I)cc(I)c(C(=O)O)c1I` was -7.73% [at 42.5 µM]; that for `O=Cc1ccccc1Cl` was 1.23%; that for `CC(C)=CCNc1ncnc2c1ncn2[C@@H]1O[C@H](CO)[C@@H](O)[C@H]1O` was -17.5% [at 42.5 µM].
On the same count and under the same terms, with `O=c1cccc[nH]1` the figure was 4.52%.
Still for that read-out and setting: the value for `CC/C=C/CCCCCCCCCCOC(C)=O` was 10.4%; that for `Fc1c(F)c(F)c(Br)c(F)c1F` was 7.59%.
For the compound `CCCCCCCCCCCCOCCOCCOCCOCCOCCOCCOCCOCCOCCO`, the Potency was 29.8 µM (active).
Take `CCCCC1C(=O)N(c2ccccc2)N(c2ccccc2)C1=O`: the Potency entry is “inactive”.
With `CCN(C(=O)N(CC)c1ccccc1)c1ccccc1`, the “activity change, negative = cytotoxicity” value is -14.3%.
For the compound `c1ccc(OCc2ccc(CCCN3CCOCC3)cc2)cc1`, the “activity change, negative = cytotoxicity” value is -12.3% [at 42.5 µM].
The same measure, in the same setting: with `CC[C@@]1(c2ccccc2)NC(=O)N(C)C1=O` the figure was 20.4% [at 42.5 µM].
With `CCCCCCCCCCCCCCCO`, the Potency entry is “inactive”.
Turning to `CC(C)C1CCC(O)CC1` (stereo not given), the “activity change, negative = cytotoxicity” value is 1.64%.
The same measure, in the same setting: the value for `CC(C)(C)c1ccc(S)cc1` was -9.63%; that for `FC(F)(Cl)C(F)(Cl)Cl` was 1.3%; that for `Nc1ccc(C(=O)NCC(=O)O)cc1` was -8.9% [at 42.5 µM].
On the same count and under the same terms, the value for `CCCCCCCCCCCC(=O)N(CC)CC` was -4.54%; that for `Nc1cccc(O)c1` was -5.66%.
On the same count and under the same terms, the value for `O=S(=O)(O)CCN1CCN(CCO)CC1` was 8.05%; that for `O=C(Nc1cccc(Cl)c1)OCC#CCCl` was -0.0556%; that for `CCCCOCC` was 4.52%.
Take `CCCCCCCCCCCCCCCCCCOS(=O)(=O)O`: the “activity change, negative = cytotoxicity” value was 1.79%.
Consider `O=C1NS(=O)(=O)c2ccccc21`, for which the Potency result was “inactive”.
For the compound `COC(=O)c1cc(Cl)ccc1OC`, the “activity change, negative = cytotoxicity” value was 7.49% [at 42.5 µM].
Consider `O=C(N[C@@H](c1ccccc1)[C@@H]1CCCCN1)c1cccc(C(F)(F)F)c1Cl`, for which the “activity change, negative = cytotoxicity” value is 0.319%.
With `C=C1C2CCC(C2)C1(C)C` (stereo not given), the “activity change, negative = cytotoxicity” value was -17.8%.
Same read-out and setting: with `CC(COCCO)OCCO` (stereo not given) the figure was -0.79%; with `CCOC(=O)c1ccc(C#Cc2ccc3c(c2)C(C)(C)CCS3)nc1`, -7.05% [at 42.5 µM].
The same measure, in the same setting: with `CCCC(=O)OCCC(C)CCC=C(C)C` (stereo not given) the figure was 0.994%.
Turning to `C1CNCCN1`, the Potency result is “inactive”.
On the same count and under the same terms, with `CCOc1ccccc1C(N)=O` the entry was “inactive”.
`CC(O)CN(CCN(CC(C)O)CC(C)O)CC(C)O` (stereo not given): the Potency result was “inactive”.
Consider `CCCCOCCOCCOCc1cc2c(cc1CCC)OCO2`, for which the “activity change, negative = cytotoxicity” value was -13.4% [at 42.5 µM].
For the compound `CCCOC(=O)c1ccc(C(=O)OCCC)nc1`, the “activity change, negative = cytotoxicity” value was 1.11%.
On the same count and under the same terms, with `CC1=CC[C@@]23C[C@@H]1C(C)(C)[C@@H]2CC[C@H]3C` the figure was -2.92%.
Regarding `CC(C)(C)c1cc(C=O)cc(C(C)(C)C)c1O`, the “activity change, negative = cytotoxicity” value was -1.45% [at 42.5 µM].
On the same count and under the same terms, the value for `C/C=C(\C)C#N` was 1.2%; that for `CN[C@H]1CC[C@@H](c2ccc(Cl)c(Cl)c2)c2ccccc21` was 4.55% [at 42.5 µM].
As for `O=C(CCCN1CCC(O)(c2ccc(Cl)cc2)CC1)c1ccc(F)cc1`, the Potency entry is “inactive”.
